SARS PLP yeast: qHTS of Yeast-based Assay for SARS-CoV PLP | S. cerevisiae expressing SARS-CoV PLpro, growth rescue | Potency, µM (highest dose often 32.9 µM), most hits filed as activators | 0.19% of 330,000 active; further: nearly all actives have a fitted effect of over 55% in size
Pf growth 48h: Primary qHTS for delayed death inhibitors of the malarial parasite plastid, 48 hour incubation. Potency, µM (highest dose often 28.7 µM), actives largely listed as inhibitors. P. falciparum luciferase growth in erythrocytes, 48 h. 5.9% of 310,000 active; active means well fitted inhibition curve with a large enough effect; inconclusive means small, poorly fitted or top-dose-only effect, or another doubt; inactive means no such curve, though single readings can be large or run the other way
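Compounds are pin-transferred into medium, infected erythrocytes (2% hematocrit, 0.1% parasitemia final) are added, and plates sit one parasite generation at 37 C in 5% CO2. Detection reagent is then added and luminescence measured.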
Pf growth 96h: Primary qHTS for delayed death inhibitors of the malarial parasite plastid, 96 hour incubation; P. falciparum luciferase reporter growth, 96 h; Potency, µM (top dose mostly 28.7 µM), actives largely listed as inhibitors; 6.9% of 320,000 active; AID 504834, 2011; active means well fitted inhibition curve with a large enough effect; inconclusive means small, poorly fitted or top-dose-only effect, or another doubt; inactive means no such curve, though single readings can be large or run the other way
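Compounds incubated with erythrocytes infected by luciferase-expressing P. falciparum (2% hematocrit, 0.05% parasitemia final) for 96 hours, 37 C in 5% CO2. Growth inhibition scored as decreased luciferase luminescence.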
RE007 growth inh: qHTS Assay for Inhibitors of the HIV-1 protein Vpr; S. pombe RE007 Vpr strain, BacTiter-Glo ATP luminescence, 24 h; Potency, µM (titrated, usually from 92.2 µM), most hits filed as inhibitors; 0.21% of 360,000 active; active means well fitted falling curve with a large enough effect; inconclusive means small, poorly fitted or top-dose-only effect; inactive means no such curve, though single readings can be large or run the other way; further: nearly all actives have a fitted effect of over 50% in size
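Fission yeast RE007 carrying one integrated HIV-1 vpr copy, seeded at OD 0.01 in PMG+AL medium with 23 nL pinned compound. Grown 24 h at 30 degrees; viability read by BacTiter-Glo luminescence after 5 min.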
NS1 inh: qHTS Assay for Inhibitors of Influenza NS1 Protein Function; 0.4% of 270,000 active; Potency, µM (top dose mostly 46.1 µM); further: actives are rising curves; nearly all actives have a fitted effect of over 50% in size
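Recovery from NS1-induced slow growth read by OD600 in budding yeast switched to galactose assay medium (pH 6.0, -URA) at 1:100 dilution. Compound 23 nl per well; the matching strain lacking NS1 serves as control.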
Of the large screens only hits and unclear results are named; the others gave an inactive call; ! = not confirmed by another sample. Hits are enriched below; roughly 9.5% of the tested compounds scored in any of these assays. Unless noted, the call rests on the fitted dose curve.

O=C(NCc1ccccc1Cl)c1ccc(CSc2nc3ccncc3[nH]2)cc1	Pf growth 48h 12µM, Pf growth 96h inconclusive
O=C(N/N=C/c1sc(N2CCOCC2)nc1-c1ccccc1)c1ccccc1O	Pf growth 48h 5.2µM, Pf growth 96h 1.9µM, NS1 inh inconclusive
CCC(C)Sc1cccc(-c2nc3ccc(C)cn3c2NC2CCCCC2)c1 (stereo unspecified)	Pf growth 48h 8.3µM, Pf growth 96h 13µM, RE007 growth inh inconclusive (no result: NS1 inh)
CCOC(=O)C1=C(C)N=C2SC(C(=O)OC)=CC(=O)N2C1c1cc(OC)c(OC)c(OC)c1 (stereo unspecified)	Pf growth 48h 4.7µM, NS1 inh inconclusive
COc1cccc(OC)c1C(=O)NC(=O)Nc1c(F)c(F)c(F)c(F)c1F	Pf growth 48h 7.38µM, Pf growth 96h 2.08µM
COc1ccccc1Nc1nc(N)nc(CSC(=S)N2CCCCC2C)n1 (stereo unspecified)	SARS PLP yeast 13µM, Pf growth 48h inconclusive, Pf growth 96h inconclusive
Oc1ccc2ccccc2c1Cc1c(O)ccc2ccccc12	none (no result: SARS PLP yeast, Pf growth 48h, Pf growth 96h, RE007 growth inh)
O=C(COc1ccc(Cl)cc1)NNC(=O)c1ccccn1	Pf growth 48h 5.22µM, Pf growth 96h inconclusive
Cc1ccc(C)c(/C(O)=C2\C(=O)C(=O)N(CCCN3CCOCC3)C2c2cccnc2)c1 (stereo unspecified)	Pf growth 96h 1.85µM
CN(CC(=O)Nc1cccc(S(=O)(=O)N2CCCCC2)c1)Cc1ccc(F)cc1	Pf growth 48h 13.1µM, Pf growth 96h 9.28µM (no result: NS1 inh)
CCS(=O)(=O)Nc1c(C(=O)O)[nH]c2ccccc12	Pf growth 96h 11.7µM
Cc1ccc(-n2c(C)cc(/C=N/NC(=O)c3ccncc3)c2C)cc1C	Pf growth 48h 10.4µM
COc1ccccc1NC(=O)C(C)OC(=O)C1CCC(C(C)(C)C)CC1 (stereo unspecified)	Pf growth 48h 2.94µM, Pf growth 96h 14.7µM (no result: NS1 inh)
C#CCNC(=O)C[C@@H]1C[C@@]2(C(=O)OCC)CCCC=C2N(CCC2=CCCCC2)C1=O	none (no result: SARS PLP yeast, Pf growth 48h, Pf growth 96h, NS1 inh)
Cc1cc(-c2ccc(C(C)C)c(S(=O)(=O)N3CCC(C)CC3)c2)on1	Pf growth 48h 11.7µM, Pf growth 96h inconclusive
CC(C)CC1NC(=O)C(CCCN)NC(=O)C(C(C)C)NC(=O)C2CCCN2C(=O)C(Cc2ccccc2)NC(=O)C(CC(C)C)NC(=O)C(CCCN)NC(=O)C(C(C)C)NC(=O)C2CCCN2C(=O)C(Cc2ccccc2)NC1=O (stereo unspecified)	Pf growth 96h 2.39µM (no result: SARS PLP yeast, RE007 growth inh, NS1 inh)
CCOc1ccc(S(=O)(=O)N2CCCCC2)cc1NC(=O)CN1C(=O)NC(C)(c2ccc(C)cc2)C1=O (stereo unspecified)	Pf growth 48h 13µM, Pf growth 96h 7.4µM (no result: NS1 inh)
COc1ccc(OC)c(CNC(=O)CCc2cn(C)c3ccccc23)c1	Pf growth 96h 3.7µM
COc1cccc(C(=O)Nc2ccc(Oc3cccc(C(F)(F)F)c3)nc2)c1	Pf growth 48h 9.3µM, Pf growth 96h inconclusive
O=c1[nH]cnc2c1ncn2C1OC(CO)CC1F (stereo unspecified)	none (no result: SARS PLP yeast, Pf growth 48h, Pf growth 96h, NS1 inh)
c1ccc(Nc2nc(N3CCOCC3)nc(N3CCOCC3)n2)cc1	Pf growth 48h inconclusive
CCCn1cnc2c(sc3nc4c(cc32)CSC(C)(C)C4)c1=O	none
Cc1ccc(Nc2nc(N/N=C/c3c[nH]c4ccccc34)nc(N3CCOCC3)n2)cc1	Pf growth 48h inconclusive, Pf growth 96h inconclusive, NS1 inh inconclusive
CC(C)(C)c1ccc(-c2cc(C(=O)NNC(=O)Nc3ccccc3)c3ccccc3n2)cc1	Pf growth 96h 4.65µM (no result: Pf growth 48h)
O=C(N/N=C/C=C/c1ccc([N+](=O)[O-])cc1)C1COc2ccccc2O1 (stereo unspecified)	Pf growth 96h 12µM, RE007 growth inh inconclusive
CCOc1ccc(OCC)c(NC(=O)CN(c2ccc(C)cc2)S(=O)(=O)c2c(C)noc2C)c1	none (no result: Pf growth 48h)
Cc1nc(NC(=O)c2ccc(Cl)cc2)sc1-c1csc(Nc2cccc(F)c2)n1	Pf growth 48h 13.1µM, Pf growth 96h 2.62µM (no result: RE007 growth inh)
Clc1ccccc1CSc1nc2ccncc2[nH]1	Pf growth 96h inconclusive (no result: Pf growth 48h)
Cc1ccc(CN2CCC(C)(Oc3ccc(Cl)cc3)C2)cc1 (stereo unspecified)	none (no result: SARS PLP yeast, Pf growth 48h, Pf growth 96h, NS1 inh)
Cc1ccc(C2c3c(-c4ccccc4O)n[nH]c3C(=O)N2Cc2ccncc2)cc1 (stereo unspecified)	Pf growth 48h inconclusive, Pf growth 96h inconclusive
O=C(c1ccc(Cl)c(S(=O)(=O)N2CCCCCC2)c1)N1CCCC1	none
CCCCNC(=O)c1ccc2nc(CC)c(N(CC)CCOC)n2c1	none (no result: SARS PLP yeast, Pf growth 48h, Pf growth 96h, NS1 inh)
O=C1/C(=C/c2ccc(Cl)cc2)SC(=S)N1CCC(=O)N1CCCCC1CCO (stereo unspecified)	Pf growth 96h 13µM
CCN(c1ccccc1)S(=O)(=O)c1ccc(OC)c(NC(=O)c2c(C)noc2C)c1	none (no result: NS1 inh)
CCOc1ccccc1-c1nc(-c2ccc(NC(=O)c3ccc(Br)o3)cc2)no1	Pf growth 48h 2.9µM
COc1cccc(/C=C/C(=O)c2ccc(NS(=O)(=O)c3ccc(C)cc3)cc2)c1	Pf growth 96h inconclusive
CCN(CC)CCCNC(=O)c1cc2c(-c3ccc(Cl)cc3)nn(C)c2s1	Pf growth 96h inconclusive (no result: Pf growth 48h)
CCCCN(C(=O)c1ccc(S(=O)(=O)N2CCC(C)CC2)cc1)C1CCS(=O)(=O)C1 (stereo unspecified)	Pf growth 96h inconclusive, RE007 growth inh inconclusive (no result: NS1 inh)
COc1ccc(N2CCN(C(=O)C3CCCN(S(=O)(=O)c4ccc5c(c4)oc(=O)n5C)C3)CC2)cc1 (stereo unspecified)	Pf growth 48h 12µM, Pf growth 96h inconclusive
O=C(NCc1ccccc1Cl)c1nnc(CS(=O)(=O)c2ccccc2)o1	Pf growth 48h 5.2µM
CCOC(=O)C1=CN(CC)S(=O)(=O)NC1CC (stereo unspecified)	none (no result: Pf growth 48h, Pf growth 96h, NS1 inh)
Cc1cc(C)nc(/N=C(\N)Nc2ccc(C(C)C)cc2)n1	Pf growth 48h inconclusive, Pf growth 96h 11.7µM
O=C(Nc1ccnn1C1CCN(Cc2ccc(CO)o2)CC1)c1cccc(F)c1	none (no result: SARS PLP yeast, Pf growth 48h, Pf growth 96h, NS1 inh)
Cn1nc(C(=O)NCC2COc3ccccc3O2)c2ccccc2c1=O (stereo unspecified)	Pf growth 48h inconclusive, Pf growth 96h inconclusive (no result: NS1 inh)
CC(C)(C)NC(=O)C(c1cccs1)N(CC1CCCO1)C(=O)c1ccc(-c2ccccc2)[nH]1 (stereo unspecified)	Pf growth 48h 13.1µM (no result: RE007 growth inh)
Cn1c(=O)c(C(=O)COC(=O)c2cc(C(F)(F)F)nc3ccccc23)c(N)n(Cc2ccccc2)c1=O	Pf growth 48h 12µM, Pf growth 96h inconclusive, NS1 inh inconclusive (no result: RE007 growth inh)
COC(=O)CN1C(c2ccc(Cl)cc2)=Nc2ccc(Cl)cc2C1c1ccccc1 (stereo unspecified)	Pf growth 48h 2.6µM, Pf growth 96h 3.3µM
CCn1cc(CN2CCC(n3nccc3NC(=O)CCOc3ccccc3)CC2)cn1	Pf growth 96h inconclusive
O=C(Nc1nc(-c2ccc([N+](=O)[O-])cc2)cs1)c1c(F)cccc1F	none
CC(Sc1nc2sccc2c(=O)n1-c1ccccc1)C(N)=O (stereo unspecified)	Pf growth 48h inconclusive, Pf growth 96h 1.7µM
CSc1nc(N)c2ncn([C@@H]3O[C@H](COP(=O)(O)OP(=O)(O)O)[C@H](O)[C@H]3O)c2n1	none (no result: SARS PLP yeast, Pf growth 48h, Pf growth 96h, RE007 growth inh)

High-throughput results (PubChem)
